Assay [1] concerns the target Serine/threonine-protein kinase PAK 4 (Homo sapiens) (UniProt O96013). Conditions: at 1 µM.
For assay [2] the target is unchanged. Conditions: at 10 µM.
Assay [3] addresses Serine/threonine-protein kinase PAK 5 (Homo sapiens) (UniProt Q9P286). Particulars: at 1 µM.
For assay [4] the target is unchanged. Particulars: at 10 µM.
In assay [5] the target is Serine/threonine-protein kinase PAK 6 (Homo sapiens) (UniProt Q9NQU5). Particulars: at 1 µM.
Assay [6] shares this target. Conditions: at 10 µM.
Assay [7] concerns the target PAS domain-containing serine/threonine-protein kinase (Homo sapiens) (UniProt Q96RG2). Conditions: at 10 µM.
For assay [8], the target named is Activated CDC42 kinase 1 (Homo sapiens) (UniProt Q07912). Particulars: at 1 µM.
Assay [9] shares this target. Conditions: at 10 µM.
Assay [10] has as its target ALK tyrosine kinase receptor (Homo sapiens) (UniProt Q9UM73). Conditions: at 1 µM.
Assay [11] shares this target. Particulars: at 10 µM.
In assay [12] the target is T1, Activin receptor type-1B (Homo sapiens) (UniProt P36896).
T1 sequence (whole entry): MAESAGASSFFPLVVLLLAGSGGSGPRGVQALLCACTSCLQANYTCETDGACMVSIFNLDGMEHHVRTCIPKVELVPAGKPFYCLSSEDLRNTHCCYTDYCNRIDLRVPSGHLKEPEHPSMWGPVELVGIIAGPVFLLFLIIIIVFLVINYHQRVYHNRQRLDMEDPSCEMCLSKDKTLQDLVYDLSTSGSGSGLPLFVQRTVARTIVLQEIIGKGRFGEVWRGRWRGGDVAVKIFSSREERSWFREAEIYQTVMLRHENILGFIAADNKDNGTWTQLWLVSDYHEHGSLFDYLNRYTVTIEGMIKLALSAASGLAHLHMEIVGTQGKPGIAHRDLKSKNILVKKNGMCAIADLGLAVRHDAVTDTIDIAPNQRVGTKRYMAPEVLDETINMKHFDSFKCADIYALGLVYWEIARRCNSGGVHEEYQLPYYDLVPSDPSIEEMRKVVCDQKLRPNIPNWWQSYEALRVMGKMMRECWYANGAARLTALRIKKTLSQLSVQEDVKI
Conditions: at 1 µM.

The target in assay [13] is T1, Activin receptor type-1B (Homo sapiens). Conditions: at 10 µM.
For assay [14], the target named is T2, AMP-activated protein kinase (AMPK) alpha-1/beta-1/gamma-1 (Homo sapiens) (UniProt P54619+Q9Y478+Q13131). Particulars: at 1 µM.
Assay [15] deals with T2, AMP-activated protein kinase (AMPK) alpha-1/beta-1/gamma-1 (Homo sapiens). Conditions: at 10 µM.
Assay [16] has as its target T3, AMP-activated protein kinase, AMPK (Homo sapiens) (UniProt P54646+O43741+P54619+Q9UGJ0+Q9Y478+Q13131+Q9UGI9). Particulars: at 1 µM.
Assay [17] addresses T3, AMP-activated protein kinase, AMPK (Homo sapiens). Particulars: at 10 µM.
Assay [18] has as its target T4, NUAK family SNF1-like kinase 1 (Homo sapiens) (UniProt O60285).
T4 sequence (whole entry): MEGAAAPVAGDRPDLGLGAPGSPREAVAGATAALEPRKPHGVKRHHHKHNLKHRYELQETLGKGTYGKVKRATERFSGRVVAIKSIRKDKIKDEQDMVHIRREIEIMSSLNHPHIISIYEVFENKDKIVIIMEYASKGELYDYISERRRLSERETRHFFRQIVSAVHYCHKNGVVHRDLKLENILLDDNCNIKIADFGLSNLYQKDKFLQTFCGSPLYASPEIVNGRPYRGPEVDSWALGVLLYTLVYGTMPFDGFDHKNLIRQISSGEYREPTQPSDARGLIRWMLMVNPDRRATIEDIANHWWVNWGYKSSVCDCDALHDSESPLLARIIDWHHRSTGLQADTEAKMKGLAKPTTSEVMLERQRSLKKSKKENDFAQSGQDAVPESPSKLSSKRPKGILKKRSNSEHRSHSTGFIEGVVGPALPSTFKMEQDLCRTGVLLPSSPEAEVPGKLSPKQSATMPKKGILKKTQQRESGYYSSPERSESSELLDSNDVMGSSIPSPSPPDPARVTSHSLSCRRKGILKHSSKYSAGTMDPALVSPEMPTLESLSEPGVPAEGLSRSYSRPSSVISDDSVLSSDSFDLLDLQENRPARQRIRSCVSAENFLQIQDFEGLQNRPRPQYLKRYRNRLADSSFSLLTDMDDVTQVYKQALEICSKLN
Particulars: at 1 µM.

Assay [19] has as its target T4, NUAK family SNF1-like kinase 1 (Homo sapiens). Particulars: at 10 µM.
Assay [20] addresses T5, Mitogen-activated protein kinase kinase kinase 5 (Homo sapiens) (UniProt Q99683).
T5 sequence (whole entry): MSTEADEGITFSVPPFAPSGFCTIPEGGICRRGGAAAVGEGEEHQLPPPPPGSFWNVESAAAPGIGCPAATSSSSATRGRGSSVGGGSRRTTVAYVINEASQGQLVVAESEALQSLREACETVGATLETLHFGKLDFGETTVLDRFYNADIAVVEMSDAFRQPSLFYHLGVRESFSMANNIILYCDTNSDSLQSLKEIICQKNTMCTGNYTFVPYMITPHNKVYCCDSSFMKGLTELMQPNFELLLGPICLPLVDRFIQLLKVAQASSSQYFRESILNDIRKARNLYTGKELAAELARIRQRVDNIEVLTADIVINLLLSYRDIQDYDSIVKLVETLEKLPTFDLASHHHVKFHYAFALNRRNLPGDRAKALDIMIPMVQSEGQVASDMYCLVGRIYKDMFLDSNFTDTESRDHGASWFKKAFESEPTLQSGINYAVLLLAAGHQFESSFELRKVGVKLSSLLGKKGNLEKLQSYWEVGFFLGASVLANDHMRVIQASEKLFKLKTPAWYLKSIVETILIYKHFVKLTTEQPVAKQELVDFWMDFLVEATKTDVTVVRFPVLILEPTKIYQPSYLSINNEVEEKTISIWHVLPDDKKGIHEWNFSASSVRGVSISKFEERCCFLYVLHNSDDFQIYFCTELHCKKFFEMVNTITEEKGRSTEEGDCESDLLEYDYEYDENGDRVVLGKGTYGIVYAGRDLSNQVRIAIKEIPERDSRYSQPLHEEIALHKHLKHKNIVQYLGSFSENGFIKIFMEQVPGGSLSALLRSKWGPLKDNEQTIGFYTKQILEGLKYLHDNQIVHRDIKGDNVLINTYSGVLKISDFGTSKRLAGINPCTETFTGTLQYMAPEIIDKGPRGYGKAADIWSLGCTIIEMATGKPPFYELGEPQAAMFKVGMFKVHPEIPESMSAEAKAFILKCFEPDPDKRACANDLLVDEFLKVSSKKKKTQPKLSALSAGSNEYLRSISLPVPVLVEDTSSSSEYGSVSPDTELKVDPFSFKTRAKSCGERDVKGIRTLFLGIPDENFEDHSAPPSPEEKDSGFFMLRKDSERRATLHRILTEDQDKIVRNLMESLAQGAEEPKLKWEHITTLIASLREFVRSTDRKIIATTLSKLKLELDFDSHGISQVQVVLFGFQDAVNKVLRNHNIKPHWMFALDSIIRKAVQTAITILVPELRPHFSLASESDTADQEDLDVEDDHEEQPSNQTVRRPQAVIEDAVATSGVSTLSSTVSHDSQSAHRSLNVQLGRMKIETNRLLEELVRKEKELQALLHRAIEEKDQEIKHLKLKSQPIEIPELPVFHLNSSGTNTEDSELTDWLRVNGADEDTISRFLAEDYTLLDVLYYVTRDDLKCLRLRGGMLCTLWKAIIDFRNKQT
Conditions: at 1 µM.

Activated CDC42 kinase 1 (Homo sapiens), sequence (Q07912 whole entry, looked up): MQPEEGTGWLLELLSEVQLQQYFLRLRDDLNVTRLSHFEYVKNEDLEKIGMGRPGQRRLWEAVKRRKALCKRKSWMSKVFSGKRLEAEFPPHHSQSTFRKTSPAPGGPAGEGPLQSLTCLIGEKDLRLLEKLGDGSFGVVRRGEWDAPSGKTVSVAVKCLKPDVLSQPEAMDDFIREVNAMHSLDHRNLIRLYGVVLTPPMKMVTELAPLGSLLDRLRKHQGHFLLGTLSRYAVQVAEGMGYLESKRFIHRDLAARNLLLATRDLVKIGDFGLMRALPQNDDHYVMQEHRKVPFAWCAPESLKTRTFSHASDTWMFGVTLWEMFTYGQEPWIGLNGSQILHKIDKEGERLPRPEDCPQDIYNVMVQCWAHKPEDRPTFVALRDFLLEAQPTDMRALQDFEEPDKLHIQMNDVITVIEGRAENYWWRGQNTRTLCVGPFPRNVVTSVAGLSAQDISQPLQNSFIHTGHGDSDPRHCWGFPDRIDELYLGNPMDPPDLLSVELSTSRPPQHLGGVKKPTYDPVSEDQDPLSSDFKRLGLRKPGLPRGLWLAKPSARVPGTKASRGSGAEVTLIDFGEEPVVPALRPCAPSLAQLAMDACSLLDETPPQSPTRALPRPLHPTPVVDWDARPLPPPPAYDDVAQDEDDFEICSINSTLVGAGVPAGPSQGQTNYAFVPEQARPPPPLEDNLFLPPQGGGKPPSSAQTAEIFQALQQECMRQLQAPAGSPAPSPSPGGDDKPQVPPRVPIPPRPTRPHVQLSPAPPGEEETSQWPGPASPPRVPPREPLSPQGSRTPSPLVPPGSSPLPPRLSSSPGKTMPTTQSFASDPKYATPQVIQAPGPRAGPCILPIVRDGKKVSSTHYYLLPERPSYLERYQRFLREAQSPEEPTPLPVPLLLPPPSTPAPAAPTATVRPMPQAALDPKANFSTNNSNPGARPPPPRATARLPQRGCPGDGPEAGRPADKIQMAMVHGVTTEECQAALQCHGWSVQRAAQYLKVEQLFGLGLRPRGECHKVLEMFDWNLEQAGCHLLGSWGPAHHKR
ALK tyrosine kinase receptor (Homo sapiens), sequence (Q9UM73 19-1620 limits assumed): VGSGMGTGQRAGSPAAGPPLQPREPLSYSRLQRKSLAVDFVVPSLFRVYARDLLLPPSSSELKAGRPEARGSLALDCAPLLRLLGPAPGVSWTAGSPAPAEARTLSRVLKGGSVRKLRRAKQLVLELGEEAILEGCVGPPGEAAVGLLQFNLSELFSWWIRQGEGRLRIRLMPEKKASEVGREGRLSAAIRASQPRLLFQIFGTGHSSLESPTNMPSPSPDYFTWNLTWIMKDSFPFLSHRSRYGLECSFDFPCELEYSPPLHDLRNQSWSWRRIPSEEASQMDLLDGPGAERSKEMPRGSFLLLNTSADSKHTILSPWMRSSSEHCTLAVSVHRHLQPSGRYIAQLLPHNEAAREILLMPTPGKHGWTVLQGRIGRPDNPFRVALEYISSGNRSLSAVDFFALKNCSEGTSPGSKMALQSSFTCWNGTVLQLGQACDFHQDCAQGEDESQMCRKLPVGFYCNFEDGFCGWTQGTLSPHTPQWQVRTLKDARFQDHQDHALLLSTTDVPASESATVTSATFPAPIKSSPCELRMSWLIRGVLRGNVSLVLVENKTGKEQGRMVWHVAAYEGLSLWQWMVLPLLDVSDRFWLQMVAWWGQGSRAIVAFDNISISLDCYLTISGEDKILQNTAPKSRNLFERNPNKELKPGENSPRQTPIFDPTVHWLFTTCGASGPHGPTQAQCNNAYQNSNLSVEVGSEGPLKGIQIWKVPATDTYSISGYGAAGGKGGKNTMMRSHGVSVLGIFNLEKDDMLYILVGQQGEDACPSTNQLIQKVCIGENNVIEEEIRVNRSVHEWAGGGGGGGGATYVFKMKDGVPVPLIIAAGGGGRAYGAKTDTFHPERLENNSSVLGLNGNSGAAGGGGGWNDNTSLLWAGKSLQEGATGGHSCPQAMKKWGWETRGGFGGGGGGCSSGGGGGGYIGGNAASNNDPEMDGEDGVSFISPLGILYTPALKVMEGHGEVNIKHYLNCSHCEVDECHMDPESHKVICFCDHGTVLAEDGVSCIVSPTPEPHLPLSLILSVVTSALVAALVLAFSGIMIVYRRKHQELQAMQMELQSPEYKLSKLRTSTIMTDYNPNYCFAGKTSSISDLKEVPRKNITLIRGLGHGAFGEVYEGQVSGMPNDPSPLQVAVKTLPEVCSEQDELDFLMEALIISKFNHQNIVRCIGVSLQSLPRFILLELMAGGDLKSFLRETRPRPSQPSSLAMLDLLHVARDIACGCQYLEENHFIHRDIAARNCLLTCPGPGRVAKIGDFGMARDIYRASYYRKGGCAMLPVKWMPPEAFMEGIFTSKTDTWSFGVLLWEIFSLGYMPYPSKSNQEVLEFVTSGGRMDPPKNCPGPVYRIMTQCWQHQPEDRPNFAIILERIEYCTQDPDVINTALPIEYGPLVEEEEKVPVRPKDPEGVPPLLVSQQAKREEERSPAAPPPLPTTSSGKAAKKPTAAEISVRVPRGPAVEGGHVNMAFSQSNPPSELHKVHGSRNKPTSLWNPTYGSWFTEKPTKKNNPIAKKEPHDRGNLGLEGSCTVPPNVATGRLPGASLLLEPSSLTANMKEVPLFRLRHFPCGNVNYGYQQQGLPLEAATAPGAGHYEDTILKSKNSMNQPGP
PAS domain-containing serine/threonine-protein kinase (Homo sapiens), sequence (Q96RG2 whole entry, the tested form may be a part): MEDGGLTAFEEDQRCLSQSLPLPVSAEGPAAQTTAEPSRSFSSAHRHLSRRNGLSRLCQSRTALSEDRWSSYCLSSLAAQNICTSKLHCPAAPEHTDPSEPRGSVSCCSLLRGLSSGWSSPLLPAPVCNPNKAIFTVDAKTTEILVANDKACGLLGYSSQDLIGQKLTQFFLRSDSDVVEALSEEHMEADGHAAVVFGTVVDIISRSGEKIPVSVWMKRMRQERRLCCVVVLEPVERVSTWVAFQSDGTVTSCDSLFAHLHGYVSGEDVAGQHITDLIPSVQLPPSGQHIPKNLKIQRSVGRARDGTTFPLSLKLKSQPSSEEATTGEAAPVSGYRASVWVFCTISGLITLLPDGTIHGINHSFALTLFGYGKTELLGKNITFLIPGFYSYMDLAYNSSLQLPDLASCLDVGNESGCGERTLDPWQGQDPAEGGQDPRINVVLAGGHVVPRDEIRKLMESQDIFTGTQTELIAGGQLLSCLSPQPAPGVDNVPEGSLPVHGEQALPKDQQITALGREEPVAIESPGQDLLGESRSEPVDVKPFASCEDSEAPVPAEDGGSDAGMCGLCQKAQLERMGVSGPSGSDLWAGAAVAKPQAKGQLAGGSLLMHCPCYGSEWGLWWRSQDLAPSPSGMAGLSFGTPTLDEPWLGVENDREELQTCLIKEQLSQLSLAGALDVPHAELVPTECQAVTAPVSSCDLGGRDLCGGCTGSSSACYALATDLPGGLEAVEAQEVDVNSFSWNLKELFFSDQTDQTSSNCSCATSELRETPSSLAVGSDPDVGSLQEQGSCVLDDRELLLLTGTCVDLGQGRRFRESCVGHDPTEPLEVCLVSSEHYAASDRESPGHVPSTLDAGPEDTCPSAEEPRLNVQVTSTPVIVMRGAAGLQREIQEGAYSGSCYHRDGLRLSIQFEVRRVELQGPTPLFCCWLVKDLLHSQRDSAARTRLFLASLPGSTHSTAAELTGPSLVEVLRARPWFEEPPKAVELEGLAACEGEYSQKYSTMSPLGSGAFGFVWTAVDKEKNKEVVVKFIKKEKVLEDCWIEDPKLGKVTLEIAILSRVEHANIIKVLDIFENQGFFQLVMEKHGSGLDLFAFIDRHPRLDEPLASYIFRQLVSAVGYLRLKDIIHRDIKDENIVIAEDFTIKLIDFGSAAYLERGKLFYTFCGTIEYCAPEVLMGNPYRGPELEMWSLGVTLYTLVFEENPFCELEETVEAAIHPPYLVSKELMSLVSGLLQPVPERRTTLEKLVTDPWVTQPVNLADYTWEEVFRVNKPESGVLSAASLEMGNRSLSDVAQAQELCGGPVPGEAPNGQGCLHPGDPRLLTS
Serine/threonine-protein kinase PAK 5 (Homo sapiens), sequence (Q9P286 whole entry, looked up): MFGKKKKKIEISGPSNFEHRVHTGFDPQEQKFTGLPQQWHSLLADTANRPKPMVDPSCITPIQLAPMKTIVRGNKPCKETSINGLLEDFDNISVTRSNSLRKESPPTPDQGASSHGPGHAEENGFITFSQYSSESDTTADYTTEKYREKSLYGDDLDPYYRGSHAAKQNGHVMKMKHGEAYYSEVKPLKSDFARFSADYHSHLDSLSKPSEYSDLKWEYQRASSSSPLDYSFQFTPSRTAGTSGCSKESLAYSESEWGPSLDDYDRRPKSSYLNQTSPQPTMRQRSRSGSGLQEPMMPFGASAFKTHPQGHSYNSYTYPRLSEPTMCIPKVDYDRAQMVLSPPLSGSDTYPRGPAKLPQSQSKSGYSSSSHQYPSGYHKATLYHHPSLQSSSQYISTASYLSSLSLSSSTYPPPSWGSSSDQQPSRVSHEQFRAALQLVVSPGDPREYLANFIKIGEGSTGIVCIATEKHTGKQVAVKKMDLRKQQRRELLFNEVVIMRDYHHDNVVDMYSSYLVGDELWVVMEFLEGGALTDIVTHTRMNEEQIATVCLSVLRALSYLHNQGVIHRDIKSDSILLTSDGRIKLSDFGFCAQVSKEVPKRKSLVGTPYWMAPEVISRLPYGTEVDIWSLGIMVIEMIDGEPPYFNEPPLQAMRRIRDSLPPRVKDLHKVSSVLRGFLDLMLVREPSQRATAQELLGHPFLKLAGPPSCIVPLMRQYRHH

For `COc1ccc(CNc2nc(N(CCO)CCO)nc3c2ncn3C(C)C)cc1`, the residual activity in assay [1] was determined as 89%; in assay [2], 56%; in assay [3], 95%; in [4] it was 66%; in assay [5], 87%; in assay [6], 63%. Further, the residual activity in assay [7] was 129%; in assay [8] it was 70%; in assay [9], 51%; in assay [10], 80%; in assay [11], 61%; in assay [12], 97%. Also, the residual activity in [13] amounted to 118%; in assay [14] it was 97%; in assay [15], 80%; in assay [16], 86%; in assay [17], 88%; in [18] it was 107%. In addition, the residual activity was 77% in assay [19] and 95% in [20].

In the case of `COc1ccc(OC)c2c(=S)c3ccccc3[nH]c12`, the residual activity stood at 95% in assay [1]; 90% in assay [2]; 115% in assay [3]; 101% in assay [4]; 95% in [5]; 80% in [6]. The residual activity in assay [7] was determined as 102%; in [8], 83%; in assay [9], 57%; in [10], 79%; in [11], 76%; in [12], 90%. Also, the residual activity came out at 117% in assay [13]; 90% in assay [14]; 81% in assay [15]; 87% in assay [17]; 103% in assay [18]; 84% in [19]. Besides, in [20], the residual activity was 96%.

Take `O=C1Nc2ccc(Br)cc2/C1=C\c1cc2c([nH]1)CCCC2`: the residual activity is 84% in assay [1]; 77% in assay [2]; 105% in [4]; 98% in assay [7]; 54% in assay [8]; 50% in assay [9]. Moreover, the residual activity in [10] was 76%; in assay [11], 112%; in [12], 112%; in [13], 101%; in assay [14], 76%; in [15], 60%. Also, the values for the residual activity in assay [18] and in [19] were 70% and 74%, respectively.

For the compound `CO[C@H]1[C@@H](OC)C[C@H](C)[C@@H](OC)C2=CC(=O)C=C(NC(=O)/C(C)=C/C=C/[C@H](OC)[C@@H](OC(N)=O)/C(C)=C/[C@@H]1C)C2=O`, the residual activity in assay [1] is 106%; in assay [2], 92%; in assay [3], 92%; in [4], 64%; in assay [5], 99%; in assay [6], 84%. Further, the residual activity in assay [7] was 59%; in [8], 92%; in assay [9] it was 72%; in assay [10] it was 71%; in [11], 50%; in assay [12] it was 112%. For the same compound, the residual activity was 112% in assay [13]; 94% in assay [14]; 78% in assay [15]; 92% in assay [16]; 78% in assay [17]; 93% in [18]. Besides, the residual activity in [19] was 94%; in [20], 88%.

As for `Cc1cc2ncc(-c3ccccc3)nc2cc1C`, the residual activity came out at 104% in assay [1]; 88% in assay [2]; 92% in assay [4]; 94% in assay [5]; 77% in [6]; 59% in assay [9]. Also, the residual activity in assay [10] is 82%; in assay [11] it was 60%; in assay [14] it was 105%; in assay [15] it was 74%; in [18], 92%; in [19], 94%. The residual activity in assay [20] stood at 78%.

Take `O=C1Nc2ccccc2/C1=C1/Nc2ccccc2/C1=N\OCCC(O)CO` (stereo not given): the residual activity worked out at 44% in assay [1]; 12% in assay [2]; 61% in assay [3]; 30% in [4]; 81% in [5]; 27% in assay [6]. Moreover, the residual activity in assay [7] came out at 116%; in assay [8] it was 14%; in assay [9], 1%; in assay [10], 24%; in assay [11], 2%; in assay [14], 4%. Moreover, the residual activity in [15] was determined as 4%; in assay [16], 3%; in assay [17] it was 4%; in assay [18] it was 2%; in assay [19], 5%; in assay [20] it was 68%.

For `c1ccc2c(-c3ccncc3)c[nH]c2c1`, the residual activity worked out at 93% in assay [1]; 80% in [2]; 97% in assay [3]; 103% in [4]; 106% in assay [5]; 103% in [6]. Moreover, the residual activity in [7] was found to be 20%; in assay [8], 80%; in [9], 49%; in assay [10] it was 76%; in [11], 105%; in [13], 110%. The residual activity in assay [14] turned out to be 93%; in assay [15] it was 82%; in [17], 85%; in assay [18], 97%; in assay [19] it was 84%; in [20], 93%.

In the case of `N#Cc1cnc2cnc(NCc3cccnc3)cc2c1Nc1ccc(F)c(Cl)c1`, the residual activity in assay [1] turned out to be 65%; in assay [2], 18%; in assay [3] it was 11%; in assay [4], 5%; in assay [5], 2%; in assay [6], 2%. The residual activity is 63% in [7]; 3% in [8]; 1% in [9]; 90% in [10]; 75% in [11]; 92% in [13]. In addition, the residual activity in assay [14] is -2%; in assay [15], -1%; in assay [16] it was -5%; in assay [17], -1%; in [19], -1%; in [20], 85%.

The values are drawn from ChEMBL document CHEMBL2218924, “A broad activity screen in support of a chemogenomic map for kinase signalling research and drug discovery” (Biochem J, 2013).
